Compound activity: PubChem, National Center for Advancing Translational Sciences (NCATS)
Hits are enriched below; roughly 21% of the tested compounds scored in any of these assays.
DT40 TDP1 CPT = growth inhibition of DT40 Tdp1-/-;hTDP1 cells with camptothecin (screen for TDP1 inhibitors); chicken DT40 Tdp1-/-;hTDP1 cells + 20 nM CPT, ATP luminescence, 48 h; Potency, µM (top dose mostly 46.2 µM), for inactives: top-dose activity change, negative = growth inhibition, usual class: inhibitors; 420,000 tested, 12% active; AID 686979; note: potency is the fitted concentration of half-maximal effect; % is set by controls: 0 for no effect and ±100 for the full control effect; nearly all actives have a fitted effect of over 55% in size
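Chicken DT40 Tdp1-/- cells complemented with human TDP1, 400 cells/well, exposed to compounds plus 20 nM camptothecin for at least 48 h at 37 C; viability read as ATP content by CellTiter-Glo luminescence.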
DRD3 agonist = activates the human D3 dopamine receptor | D3R DiscoveRx beta-arrestin cells, luminescence, 90 min | 410,000 tested, 0.58% active | P35462 | max activation, % | AID 652048; in the data active = max activation above about 30%; note: 0% is about no effect
Target sequence (P35462 whole entry, looked up): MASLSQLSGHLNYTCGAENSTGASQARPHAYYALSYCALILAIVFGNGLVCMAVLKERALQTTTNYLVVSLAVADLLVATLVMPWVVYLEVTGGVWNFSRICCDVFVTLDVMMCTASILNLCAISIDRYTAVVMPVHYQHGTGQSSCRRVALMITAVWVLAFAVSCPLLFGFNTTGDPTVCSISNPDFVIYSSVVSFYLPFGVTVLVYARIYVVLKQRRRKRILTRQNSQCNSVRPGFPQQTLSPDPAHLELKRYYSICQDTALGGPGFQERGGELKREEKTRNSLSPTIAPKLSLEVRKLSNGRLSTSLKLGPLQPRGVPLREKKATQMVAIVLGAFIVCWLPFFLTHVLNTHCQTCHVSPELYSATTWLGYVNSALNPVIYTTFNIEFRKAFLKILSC
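Cells at 1500/well, incubated overnight, then treated with pinned compounds (dopamine as control) for 90 min at 37 degrees C. DiscoveRx reagent added for 30 - 60 minutes at room temperature; luminescence read.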
DT40 TDP1 no CPT = qHTS for Inhibitors of human tyrosyl-DNA phosphodiesterase 1 (TDP1): qHTS in cells in absence of CPT; DT40 Tdp1-/- hTDP1 cells, no CPT, ATP luminescence, 48 h; Potency, µM (doses to about 46.2 µM), inactives show top-dose activity change, negative = growth inhibition, most hits filed as inhibitors; 420,000 tested, 15% active; AID 686978, 2013; note: potency is the fitted concentration of half-maximal effect; % is set by controls: 0 for no effect and ±100 for the full control effect; nearly all actives have a fitted effect of over 55% in size
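Seeded 400 DT40-hTDP1 cells/well (vehicle DMSO, no 20 nM CPT); pinned compounds; ≥48 hr at 37 °C; CellTiter-Glo luminescence as viability measure.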
DRD3 antagonist = D3 dopamine receptor (human) antagonism; P35462; D3R cells, DiscoveRx beta-arrestin luminescence, antagonist mode; hits give low values; max response, negative = inhibition, %; 360,000 tested, 2.5% active; in the data active = max response below about -50%; inconclusive = no clear call, values can overlap the other calls; note: % is set by controls: 0 for no effect and ±100 for the full control effect
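Cells plated overnight at 1500 cells/well, then exposed to library compounds with dopamine controls for 90 minutes at 37 degrees C. DiscoveRx reagent added for 30–60 minutes at room temperature; luminescence read, quantitative HTS format.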
IL1B secr inh = inhibitors of inflammasome signaling (IL-1 beta secretion); 360,000 tested, 4.7% active; THP-1 LPS/ATP IL-1B secretion, AlphaLISA, 16 h; hits give low values; activity change, % at 57.5 µM; AID 743279; in the data active = activity change below about -50%; inconclusive = mostly about -30% to -49%; note: % is set by controls: 0 for no effect and ±100 for the full control effect
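Secreted IL-1B measured by AlphaLISA bead assay after 16 h compound exposure of THP-1 cells; compounds (final up to 57.5 uM) added 1 h before LPS (250 ng/mL) and ATP (1.25 mM) stimulation; lower signal means less secretion.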
ClpP mod = qHTS Assay for Activators of ClpP; 340,000 tested, 1.9% active; Potency, µM (top dose mostly 57.5 µM), for inactives: at the highest dose activity change, negative = active; ATP-dependent Clp protease proteolytic subunit (Bacillus subtilis (strain 168)), P80244; purified B. subtilis ClpP, FRET peptide cleavage, 20 min; AID 651965, 2013; active = well fitted falling curve with a large enough effect; inconclusive = small, poorly fitted or top-dose-only effect; inactive = no such curve, though single readings can be large or run the other way; note: potency is the fitted concentration of half-maximal effect; the source files actives as falling curves though it sought activators and does not explain the sign; nearly all actives have a fitted effect of over 65% in size
Target sequence (P80244 whole entry, looked up): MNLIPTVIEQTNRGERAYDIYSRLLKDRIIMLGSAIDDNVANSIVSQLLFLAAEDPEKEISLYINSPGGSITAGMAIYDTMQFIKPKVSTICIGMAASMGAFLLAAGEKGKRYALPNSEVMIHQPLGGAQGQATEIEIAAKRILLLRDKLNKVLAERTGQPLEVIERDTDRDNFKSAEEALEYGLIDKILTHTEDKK
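FRET quenching reversal measured ClpP activation: 10 microg/mL B. subtilis ClpP at pH 8 with the FRET-FV decapeptide, read at 430 nm after 320 nm excitation. The 20-min minus 0-min signal was scaled between DMSO/no-enzyme wells and ADEP (5.8 microM final).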
Active calls of the source: *; ? = inconclusive; · = no result given. Unless noted, calls come from the whole dose curve; as a rule, active = well fitted inhibition curve with a large enough effect; inconclusive = small, poorly fitted or top-dose-only effect; inactive = flat fitted curve, though single readings scatter.

SMILES	DT40 TDP1 CPT	DRD3 agonist	DT40 TDP1 no CPT	DRD3 antagonist	IL1B secr inh	ClpP mod
COCCCNc1nc2c(S(=O)(=O)c3ccccc3)nnn2c2ccc(Cl)cc12	-1%	2	-6%	·	·	4%
Cc1ccc(-c2nc(CN(C)C3CCOCC3)c(C)o2)s1	-1%	-22	6%	-18	0	4%
COc1ccc(OC)c(/C=C/C(=O)OCC(=O)Nc2cccc(Oc3ccccc3)c2)c1	?	9	?	-7	-6	35µM*
CCN(CC)CCNC(=O)c1ccc2c(c1)N(Cc1ccccc1)C(=O)c1ccccc1S2=O (stereo unspecified)	?	-24	?	·	·	-1%
CCCc1nnc(NC(=O)c2c(O)c3cccc4c3n(c2=O)CCC4)s1	3.5µM*	·	0.79µM*	·	·	-23%
O=C(Cc1ccc(Cl)cc1)N/N=C/c1ccc(O)c(O)c1	?	-1	13µM*	-1	14	-10%
COc1cc(CN2CCC(CO)(CCOc3ccccc3)CC2)cc(OC)c1OC	-2%	-1	-11%	21	8	1%
Fc1ccc2cnc(-c3ccccc3)c(-c3cccc(C(F)(F)F)c3)c2c1	16µM*	-13	18µM*	-64*	26	-17%
COC(=O)C(Cc1ccccc1)NC(=O)c1ccc(NS(=O)(=O)c2ccc3[nH]c(=O)[nH]c3c2)cc1 (stereo unspecified)	-8%	10	11%	13	-20	-1%
Cc1cccc(OCC(=O)Nc2ccc(Cl)c(-c3nc4ncccc4o3)c2)c1C	18µM*	18	16µM*	·	·	?
CCCCn1c(N)c(N(CC(C)C)C(=O)c2ccc(OCc3c(C)noc3C)cc2)c(=O)[nH]c1=O	3%	-5	3%	1	10	-1%
O=[N+]([O-])c1cc(Cl)ccc1NCCNc1ncc(C(F)(F)F)cc1Cl	-11%	2	-9%	-13	-23	0%
CCCC[C@@H]1CNC(=S)N1CCc1cccc2ccccc12	?	0	18µM*	-5	-21	-1%
CCOC(=O)N1CCC(NC(=O)c2cnn(-c3ccc(OC)cc3)c2C2CCN(C(=O)OC(C)(C)C)CC2)CC1	18µM*	7	?	·	·	1%
CCOc1ccc(-c2cc(CCCC(=O)NCc3ccco3)no2)cc1	?	-5	21µM*	-18	18	2%
O=C(c1sc2cc(F)ccc2c1Cl)N1CCN(c2ccccc2)CC1	-7%	-16	?	?	-60*	-4%
Cc1ccc(C(=O)OCC(=O)N2CCNC2=O)c(C)c1	13%	5	0%	8	-16	·
Cc1ccc(F)c(C(=O)N2CCCC(C)(C(=O)NS(=O)(=O)C3CC3)C2)c1F (stereo unspecified)	6.5µM*	5	5.8µM*	1	20	5%
CCCCN1C2=NCCCN2c2cc(C)c(C)cc21	18µM*	-14	23µM*	0	-3	-1%
CCCCN1C(=O)/C(=C/C=C2\SCCN2C)SC1=S	?	-4	-71%	-17	-50*	·
Cc1cc(=O)[nH]c(NN=C2CCCCC2C)n1 (stereo unspecified)	?	-6	18µM*	?	-1	0%
COc1cccc(OCc2cc(C(=O)N3CCN(C(C)=O)CC3)no2)c1	-7%	8	2%	?	-2	-1%
Cc1cccc(/C=N\NC(=O)c2ccc(Cl)cc2)c1O	4.6µM*	-23	?	-7	118	·
COc1ccccc1N1CCN(Cc2nc(-c3ccc(F)cc3)oc2C)CC1	?	-3	18µM*	-115*	-2	0%
NC(=O)C1CCN(C(=O)c2ccc3c(c2)N(Cc2cccc(Cl)c2)C(=O)c2ccccc2S3=O)CC1 (stereo unspecified)	-5%	9	4%	·	·	-2%
SMILES	DT40 TDP1 CPT	DRD3 agonist	DT40 TDP1 no CPT	DRD3 antagonist	IL1B secr inh	ClpP mod
COc1ccc(C2CC(c3ccccc3)=NN2c2ccc(N)cc2)cc1 (stereo unspecified)	?	4	21µM*	0	?	1%
CCOC(=O)c1ccc(-c2c(-c3ccc4c(c3)OCO4)noc2-c2ccsc2)cc1F	?	5	?	10	21	-23%
COC(=O)c1cccc(NC(=S)NCc2ccco2)c1	16µM*	5	15µM*	-18	-1	·
Cc1cnc(C(=O)Nc2ccc(C)c(S(=O)(=O)N3CCCCC3)c2)cn1	-2%	0	-21%	4	40	3%
N#C/C(=C\c1ccc(O)cc1)C(=O)NCc1cccc(Cl)c1	-7%	-9	-4%	-23	-16	1%
CC(=O)N[C@@H](C)C(=O)OC(C)C(=O)Nc1cccc([N+](=O)[O-])c1 (stereo partly specified)	0%	8	-4%	14	38	·
CCCN(CCC)C(=O)Cn1c(=O)n(-c2ccc(CC)cc2)c(=O)c2c3c(sc21)CCC3	?	-13	16µM*	·	·	-1%
Cc1nn(-c2ccccc2)c2c1cc1c(=O)[nH]c(=O)nc-1n2-c1cccc(Cl)c1	9%	6	-3%	·	·	4%
O=C(O)c1cc(=S)nc[nH]1	-3%	-4	0%	-19	8	·
Cc1cccc(NC(=O)CSCC(=O)Nc2cccc3ncccc23)c1	5%	3	-5%	17	7	-6%
Cc1ccc(-c2nnc3c4ccccc4c(-c4ccccc4)nn23)cc1	2%	-1	-15%	·	·	-3%
CCN(CC)CCNC(=O)CCc1c(C)nc2c(c(C)nn2-c2ccc(C)cc2)c1C	21µM*	-10	13µM*	-50*	0	3%
CC(C)CN(CC(C)C)C(=O)CN1C(=O)NC2(CCCc3ccccc32)C1=O (stereo unspecified)	-11%	4	-27%	0	-5	·
CC1(NC(=O)Cc2c(Cl)cccc2Cl)CCS(=O)(=O)C1 (stereo unspecified)	2%	0	15%	2	10	0%
CCOc1ccccc1N1CC(c2nc3ccccc3n2CCCOc2ccccc2OC)CC1=O (stereo unspecified)	?	3	-26%	·	·	4%
